Article PMC5540273 (PLoS ONE, 2017)

Experiments:
Settings in all cases: concentration: 1 μM, replicates: in singlicate; n = 1
DMPK = tested on: DMPK
DRAK1 = tested on: T1, DRAK1
T1 construct: gene STK17A

DRAK2 = tested on: T2, DRAK2
T2 construct: gene STK17B

DYRK1A = tested on: DYRK1A
DYRK1B = tested on: DYRK1B
DYRK2 = tested on: DYRK2
EGFR = tested on: EGFR
EIF2AK1 = tested on: EIF2AK1
EPHA1 = tested on: EPHA1
EPHA2 = tested on: EPHA2
EPHA3 = tested on: EPHA3
EPHA4 = tested on: EPHA4
EPHA5 = tested on: EPHA5
EPHA6 = tested on: EPHA6
EPHA7 = tested on: EPHA7
EPHA8 = tested on: EPHA8
EPHB1 = tested on: EPHB1
EPHB2 = tested on: EPHB2
EPHB3 = tested on: EPHB3
EPHB4 = tested on: EPHB4
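Note: KINOMEscan kinase panel screen.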

Structure (SMILES)	%Inh (DMPK) [%]	%Inh (DRAK1) [%]	%Inh (DRAK2) [%]	%Inh (DYRK1A) [%]	%Inh (DYRK1B) [%]	%Inh (DYRK2) [%]	%Inh (EGFR) [%]	%Inh (EIF2AK1) [%]	%Inh (EPHA1) [%]	%Inh (EPHA2) [%]	%Inh (EPHA3) [%]	%Inh (EPHA4) [%]	%Inh (EPHA5) [%]	%Inh (EPHA6) [%]	%Inh (EPHA7) [%]	%Inh (EPHA8) [%]	%Inh (EPHB1) [%]	%Inh (EPHB2) [%]	%Inh (EPHB3) [%]	%Inh (EPHB4) [%]
Fc1ccc(-c2ncn(CCCN3CCOCC3)c2-c2ccccn2)cc1 [SB-211742]	17	0	0	11	37	5	12	0	17	31	0	8	0	0	0	9	20	0	20	28
COCCNC(=O)c1ccc(-c2cc(C(=O)NC3CC3)cc(F)c2C)cc1 [GW868318]	20	13	0	9	21	28	21	22	29	7	38	21	25	30	4	12	16	7	23	32
Cc1c(Cn2c(C)nn3c(=O)cc(N4CCOC(C)C4)nc23)cccc1C(F)(F)F (stereo not shown) [GSK2344444]	0	1	0	7	0	24	34	0	0	5	0	3	0	0	3	0	10	46	0	0
O=C(NCCCN1CCOCC1)c1cccc(Nc2nccc(Nc3ccc(Oc4ccccc4)cc3)n2)c1 [GW663929]	0	10	8	0	31	16	80	0	0	0	25	3	0	3	0	0	1	0	2	14
NS(=O)(=O)CCc1cccc(Nc2nccc(-c3c(-c4cccc(NC(=O)c5c(F)cccc5F)c4)nn4ccccc34)n2)c1 [GSK336735]	11	4	12	20	0	12	100	0	69	71	30	45	0	48	8	60	26	18	0	11
COc1ccc(COc2cc(-n3cnc4ccccc43)sc2C(N)=O)cc1 [GSK1024304]	29	16	0	16	12	12	4	0	0	0	11	0	0	0	6	19	12	9	0	11
Cc1c2ccc(N(C)c3ccnc(Nc4cccc(S(N)(=O)=O)c4)n3)cc2nn1Cc1ccccc1.Cl.Cl [GW787226]	8	3	16	0	0	0	5	0	21	4	15	21	0	19	0	39	12	20	7	0
COc1cc(Nc2nccc(N3CCC(NC(=O)c4cccc(NC(C)=O)c4)C3)n2)cc(OC)c1OC (stereo not shown) [GSK1379754]	0	32	29	17	28	28	0	0	11	0	0	9	6	20	11	26	15	0	17	12
CN(C1=C(c2ccccc2)C(=O)NC1=O)c1ccccc1 [SB-334860]	0	3	0	10	9	10	27	6	6	1	24	6	6	10	2	6	8	20	11	9
Cc1nnc(-c2ccc3occ(-c4ccc(C(C)O)cc4)c3c2)o1 (stereo not shown)	7	19	36	18	11	0	28	0	0	0	0	30	0	52	3	0	9	15	12	13
Fc1ccc(-c2ncn(CCCN3CCOCC3)c2-c2cccnc2)cc1 [SB-211743]	24	0	0	3	0	24	0	0	0	0	1	0	11	0	0	3	20	0	0	0
Cc1ccc(NC(=O)c2ccnc(N3CCN(C)CC3)c2)cc1-c1ccc(C(=O)NCC2CC2)cc1 [GW775604]	7	0	0	0	0	0	0	0	0	0	0	7	0	4	0	18	0	0	7	0
O=c1cc(N2CCOCC2)nc2n(Cc3cccc4ccccc34)ccn12 [GSK2333389]	0	0	0	20	7	21	0	0	8	0	0	14	0	8	5	9	10	0	11	5
O=c1cc(N2CCOCC2)nc2n(Cc3cccc(F)c3)ccn12 [GSK2297430]	12	5	0	26	0	5	32	0	14	9	0	10	0	10	4	13	0	0	14	17
CC(C)(C)n1cnc2c(N)ncnc21 [SKF-97359]	9	0	6	0	61	0	39	0	0	0	0	0	0	0	0	7	0	0	0	0
CCCCCc1nc2c(N)ncnc2n1CCCCC [SKF-97255]	0	0	11	0	0	27	0	0	0	0	0	10	0	5	0	0	5	0	5	0
Fc1ccc(-c2nn3c(OCC(F)(F)F)cccc3c2-c2ccncc2)cc1 [GW514784]	0	18	0	3	0	10	20	0	8	7	24	3	0	11	0	13	16	0	6	1
COc1ccc(Nc2nccc(N3CCC(NC(=O)Nc4cc(C)ccc4C)C3)n2)cc1 (stereo not shown) [GSK1379741]	0	0	0	14	0	12	33	0	30	0	0	12	0	0	5	2	14	27	8	9
COc1ccc(CNC(=O)NC2CCN(c3ccnc(Nc4ccc(OC)cc4)n3)C2)cc1 (stereo not shown) [GSK1379727]	0	0	0	20	0	0	18	0	0	14	0	10	0	2	0	1	6	0	7	11
COc1cc2ncn(-c3cc(OCc4sccc4Cl)c(C(N)=O)s3)c2cc1OC [GSK448459]	0	0	0	13	0	26	32	0	0	0	0	0	0	2	0	11	3	9	6	0
